Laboratory results as given in PubChem BioAssay (NCATS).
Records with an inconclusive call do not appear. Activity calls are given as the source filed them. Calls come from the whole dose curve; as a rule, active = well fitted activation curve with a large enough effect in the main read-out, with a control signal flat (not every such curve was filed as active); inconclusive = small, poorly fitted or top-dose-only effect, or effect the other way, or a change in a side signal; inactive = flat fitted curve, though single readings scatter.

molecular target: 3',5'-cyclic-AMP phosphodiesterase 4B (Homo sapiens) (UniProt Q07343); test: qHTS Assay for Inhibitors of PDE-IV (AID 607); conditions: HEK293 ACTOne CNG channel cells, membrane potential fluorescence; series mostly up to 22.9 µM
Sequence (Q07343 whole entry, looked up): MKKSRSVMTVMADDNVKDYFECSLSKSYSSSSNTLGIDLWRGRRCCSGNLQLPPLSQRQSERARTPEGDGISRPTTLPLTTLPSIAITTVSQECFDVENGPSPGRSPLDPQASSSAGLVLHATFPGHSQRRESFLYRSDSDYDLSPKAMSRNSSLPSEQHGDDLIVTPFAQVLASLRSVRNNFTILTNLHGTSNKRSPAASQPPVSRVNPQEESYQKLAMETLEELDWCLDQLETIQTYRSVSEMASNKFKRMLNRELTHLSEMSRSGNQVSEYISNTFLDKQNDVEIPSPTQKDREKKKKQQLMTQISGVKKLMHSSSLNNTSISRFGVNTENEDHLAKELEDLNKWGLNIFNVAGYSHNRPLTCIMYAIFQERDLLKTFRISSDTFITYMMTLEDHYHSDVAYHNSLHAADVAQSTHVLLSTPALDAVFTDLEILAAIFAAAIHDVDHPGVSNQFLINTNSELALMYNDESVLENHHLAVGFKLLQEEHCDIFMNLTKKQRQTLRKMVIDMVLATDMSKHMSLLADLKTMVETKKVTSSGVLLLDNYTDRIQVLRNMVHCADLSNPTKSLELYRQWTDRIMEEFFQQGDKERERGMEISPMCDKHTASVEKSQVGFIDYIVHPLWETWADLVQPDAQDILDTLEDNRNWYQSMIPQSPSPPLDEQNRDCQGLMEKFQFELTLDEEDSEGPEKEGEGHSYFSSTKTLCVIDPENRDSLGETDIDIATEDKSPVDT
Excerpt: NIH Chemical Genomics Center [NCGC]
NIH Molecular Libraries Screening Centers Network [MLSCN]
The cyclic nucleotide phosphodiesterases (PDEs) are proteins that catalyze hydrolysis of 3', 5'-cyclic nucleotides, such as cyclic adenosine monophosphate (cAMP) and cyclic guanosine monophosphate (cGMP), to their corresponding 5'-nucleotide monophosphates. These enzymes play an important role in controlling cellular concentrations of cyclic nucleotides and have a central role in a variety of intracellular signaling events. cAMP PDEs are emerging as a promising class of drug targets in asthma and cardiovascular disease therapeutic areas.
There are no commercially available cell-based screening assays for PDE inhibitors: currently biochemical assays are done using pure substrates (cAMP or cGMP) and purified recombinant PDE enzymes. As with other biochemical screens on intracellular targets, false positives and false negatives may result from issues involving cell membrane permeability, cellular metabolism, and the like.
Here we report the development of a cell-based screening assay for cAMP phosphodiesterase (PDE) inhibitors. The assay is based on the BD ACTOne# technology (BD Biosciences) which utilizes a modified cyclic nucleotide-gated channel (CNG) to monitor intracellular cAMP changes in live cells. The CNG channel is localized on the plasma membrane, and opens when the intracellular cAMP level increases, resulting in ion flux and cell membrane depolarization. The influx of cations through the CNG channel can be quantified using membrane potential (MP) dyes. We modified the BD ACTOne technology to allow the detection of PDE inhibitors, and performed an inhibitor screen for PDE-IV, which is expressed endogenously in HEK293 cells. We optimized this assay in homogeneous 1536-well plate assay format for high throughput screening.
NCGC Assay Protocol Summary:
The medium contained 10% FBS (Invitrogen), 2 mM L-glutamine, and 250 ug/ml G418 (Cellgro) and 1 ug/ml puromycin (Clontech). ACTOneTM parental cells (BD Biosciences) were maintained in the same medium without puromycin.
The activity of the CNG channel was measured by BD ACTOneTM membrane potential dye kit (BD Biosciences). Forskolin, a positive control for cAMP activation and RO 20-1724, a PDE inhibitor, were both purchased from Sigma and solublized in DMSO.
Sequence,Parameter,Value,Description
1,Reagent,3 uL,1000 cells/well 1536 TC treated Black plate
3,Compound,0.5 uL,Kalypsys dispense RO 20-1724 100 uM final [A]
4,Reagent,3 uL,BD membrane potential dye
6,Compound,23 nL,Final concentration was 0.7nM to 22.9uM
8,Detector,EX 535 / EM 590 [B],Envision
Footnotes: [A] The stock 2 mM RO 20-1724 PDE inhibitor was made in 10 % DMSO. Parental cell line received 10 uM forskolin + 100 uM RO. [B] Envsion settings: Bottom Excitation 535/20 nm top emission 590/20, gain of 150 and 5 flashes per well.
Keywords: PDE, PDE-IV, cytotoxicity, flourescence, MLSMR, MLSCN, NIH Roadmap, qHTS, NCGC

Potency, inactive:
O=c1c(-c2cccs2)nc2cnc(N3CCNCC3)nc2n1C1CC1, CCN[C@@H]1C[C@H](C)S(=O)(=O)c2sc(S(N)(=O)=O)cc21, CN(C)C(=O)c1ccc(-c2cc(N(C)Cc3ccco3)ncn2)cc1, CN1CCN(c2ncc3nc(-c4ccccc4)c(=O)n(CCC#N)c3n2)CC1, COCCn1c(=O)c(-c2ccc(F)cc2)nc2cnc(Oc3ccc(OC)cc3)nc21, N#Cc1ccc(CN2CCCC3(CCNCC3)C2)cc1, O=C(Nc1ccccc1)N1CC[C@@]2(CCCN(C(=O)c3csnn3)C2)C1, COC(=O)N1CCC2(CCCN(Cc3ccccc3)C2)CC1, CN1CCN(c2cc(-c3ccccc3Cl)ncn2)CC1, CC(=O)NCCNc1ncnc2ccc(-c3ccc4c(c3)OCO4)cc12, Cc1noc(C)c1-c1ccc2ncnc(N3CCC(C(=O)O)CC3)c2c1, O=C(c1ccccc1)c1ccc2n1CC[C@H]2C(=O)O, O=c1ccc2cc(O)c(O)cc2o1, O=C(c1cc(C(F)(F)F)cc(C(F)(F)F)c1)N1CCC2(CCCN(c3ccccn3)C2)CC1, COc1cccc(-c2nccc(NCc3cnc(C)cn3)n2)c1, COc1ccc(NC(=O)N2CCCC3(CCN(C(=O)c4ccncc4)CC3)C2)cc1, COCC(=O)N1CCC2(CCCN(c3ncccn3)C2)CC1, O=C(c1csnn1)N1CCC[C@@]2(CCN(c3ccccc3)C2)C1, COCCn1c(=O)c(-c2ccccc2)nc2cncnc21, N#Cc1cccc(NC(=O)N2CC[C@@]3(CCCN(C(=O)c4cnccn4)C3)C2)c1, COc1ccc(C(=O)N2CCC3(CCCN(C)C3)CC2)cc1, O=C(Nc1cccc(F)c1)N1CC2(CCN(C(=O)c3ccncc3)CC2)C1, O=c1c(-c2cccs2)nc2cnc(Nc3ccccc3)nc2n1C[C@H]1CCCO1, COCCn1c(=O)c(-c2cccc(Cl)c2)nc2cncnc21, CC(=O)N1CCC2(CC1)CCN(C(c1ccccc1)c1ccccc1)CC2, O=C(c1cccc(F)c1)N1CCC2(CCCN(Cc3cc(C(F)(F)F)cc(C(F)(F)F)c3)C2)CC1, COc1ccc(CNc2nc(-c3ccc(N(C)C)cc3)nc3ccccc23)c(OC)c1, O=C(Nc1cccc(F)c1)N1CCC2(CC1)CCN(C(=O)c1ccco1)CC2, O=C(c1cnccn1)N1CCC2(CC1)CCN(c1ccccn1)CC2, O=S(=O)(c1ccccc1)N1CCC2(CCCN(c3cccc(-c4ccccc4)c3)C2)CC1, COCCn1c(=O)c(-c2ccc(Cl)cc2)nc2cnc(N3CCOCC3)nc21, CN(C)C(=O)c1ccc(-c2ccc3ncnc(Nc4ccccc4)c3c2)cc1, CN(C)c1ccc(-c2nc(N(C)C)c3ccccc3n2)cc1, COc1ccc2[nH]cc(CCNc3ncncc3-c3ccccc3CN(C)C)c2c1, COC(=O)N1CCC2(CCCN(c3ncccn3)C2)CC1, c1cncc(CNc2ccnc(-c3cccnc3)n2)c1, O=C(c1cnccn1)N1CCC2(CC1)CCN(c1ccccc1)CC2, O=C(c1cc(C(F)(F)F)cc(C(F)(F)F)c1)N1CCC2(CC1)CCN(c1ncccn1)CC2, CC(=O)OCC1=C(C(=O)O)N2C(=O)[C@@H](NC(=O)Cc3cccs3)[C@@H]2SC1, CC(C)CN1CCC2(CC1)CCN(C(=O)c1cnccn1)CC2
